An excerpt weighted towards active compounds, which were near 2.1% of everything screened.
PLCb3 inh: PLC-beta3 (human) inhibition, primary screen; Purified PLC-beta3, fluorogenic substrate, fluorescence; inhibition, % at 12.2 µM; actives 0.18% (n = 370,000); AID 720704; Q01970; in the data active = inhibition above about 11%;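 note: 0% = median of compound wells on plate and 100% = full blocker control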
ADAM10 inh: inhibitors of human ADAM10; O14672; recombinant ADAM10, EDANS/DABCYL FRET peptide cleavage, 3 h; inhibition, % at 7 µM; actives 0.62% (n = 370,000); AID 720582;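 active = inhibition above a per-campaign cutoff equal to the mean of compounds falling between control-based bounds plus 3 SD, cut at about 20% in these data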;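 note: 0% = DMSO wells while the 100% control is not disclosed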
Rce1 inh: inhibitors of yeast Ras-converting enzyme. Q03530. yeast membranes, quenched prenylated peptide cleavage fluorescence. actives 0.27% (n = 290,000). calls only;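 active = fall in fluorescence gain of 50% or more versus controls, with final raw signal at or below 3038400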;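 note: plate controls were neutral control wells for no effect and wells lacking membranes for full effect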
ADAM17 inh: inhibits human ADAM17; recombinant ADAM17, EDANS/DABCYL FRET peptide cleavage; inhibition, % at 6.95 µM; AID 720648; actives 0.83% (n = 370,000);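 active = inhibition above the mean of compounds lying between control limits plus 3 SD, set per campaign, cut at about 8.5% in these data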;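 note: 0% = DMSO-only wells as the low control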
PLC-gamma1 inh: PLC-gamma1 (human) inhibition, primary screen | actives 0.84% (n = 370,000) | AID 720700 | purified PLC-gamma1, fluorogenic substrate, fluorescence | P19174 | inhibition, % at 12.2 µM; in the data active = inhibition above about 9.5%
Target sequence (P19174 whole entry, looked up): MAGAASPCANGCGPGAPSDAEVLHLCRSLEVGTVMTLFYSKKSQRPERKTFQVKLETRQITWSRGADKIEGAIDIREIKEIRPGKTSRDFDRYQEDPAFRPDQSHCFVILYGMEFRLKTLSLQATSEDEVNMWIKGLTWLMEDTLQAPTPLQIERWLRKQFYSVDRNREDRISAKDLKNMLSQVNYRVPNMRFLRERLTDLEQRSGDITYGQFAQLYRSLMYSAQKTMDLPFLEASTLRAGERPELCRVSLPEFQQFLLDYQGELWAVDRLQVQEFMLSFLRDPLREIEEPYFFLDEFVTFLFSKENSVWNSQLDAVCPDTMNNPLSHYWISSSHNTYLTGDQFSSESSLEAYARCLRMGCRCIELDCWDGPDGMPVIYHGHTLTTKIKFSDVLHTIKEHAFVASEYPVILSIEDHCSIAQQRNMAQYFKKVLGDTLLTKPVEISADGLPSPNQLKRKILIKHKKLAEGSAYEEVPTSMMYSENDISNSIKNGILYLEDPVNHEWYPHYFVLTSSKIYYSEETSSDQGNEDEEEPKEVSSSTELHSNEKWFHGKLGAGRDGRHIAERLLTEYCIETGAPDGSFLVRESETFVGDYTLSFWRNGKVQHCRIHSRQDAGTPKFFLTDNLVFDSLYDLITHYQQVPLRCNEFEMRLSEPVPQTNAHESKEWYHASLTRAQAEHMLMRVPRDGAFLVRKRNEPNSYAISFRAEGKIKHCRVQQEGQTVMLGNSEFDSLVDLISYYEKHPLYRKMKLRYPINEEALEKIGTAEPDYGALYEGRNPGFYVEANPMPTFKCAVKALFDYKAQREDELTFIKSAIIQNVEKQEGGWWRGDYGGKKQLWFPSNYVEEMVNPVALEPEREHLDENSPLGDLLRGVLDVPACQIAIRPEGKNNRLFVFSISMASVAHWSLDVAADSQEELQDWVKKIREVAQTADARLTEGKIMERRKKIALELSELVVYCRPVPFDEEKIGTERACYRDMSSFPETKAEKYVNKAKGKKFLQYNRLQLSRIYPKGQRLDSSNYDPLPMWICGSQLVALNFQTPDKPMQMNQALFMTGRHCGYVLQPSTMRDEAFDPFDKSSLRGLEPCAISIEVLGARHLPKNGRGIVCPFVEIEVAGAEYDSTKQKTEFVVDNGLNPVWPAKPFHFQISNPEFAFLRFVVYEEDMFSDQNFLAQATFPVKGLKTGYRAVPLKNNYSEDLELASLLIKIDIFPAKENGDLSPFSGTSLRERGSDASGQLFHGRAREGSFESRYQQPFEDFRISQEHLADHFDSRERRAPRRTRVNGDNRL
An asterisk follows results filed as active.

Screening CC(=O)c1ccc2c(c1)C1C=CCC1C(C(=O)O)N2 (configuration not stated) returned PLCb3 inh -9.4, ADAM10 inh 11.2, ADAM17 inh 3.9 and PLC-gamma1 inh 12.2*.
For CCn1c(-c2cccs2)nc2ccccc21 the results were PLCb3 inh -25.2, ADAM10 inh -165.4, Rce1 inh active, ADAM17 inh -58.4 and PLC-gamma1 inh -21.8.
`CC(C)OC(=O)c1c(N)n(CCCN2CCOCC2)c2nc3ccccc3nc12` gave PLCb3 inh inactive, ADAM10 inh inactive, Rce1 inh active, ADAM17 inh inactive and PLC-gamma1 inh inactive.
Screening Cc1ccc(NS(=O)(=O)c2cc(NC(=O)c3ccc4c(c3)NC(=O)CS4)ccc2C)c(C)c1 returned PLCb3 inh 0.9, ADAM10 inh 25.8*, Rce1 inh inactive, ADAM17 inh 10.2* and PLC-gamma1 inh 4.7.
For C[C@@H]1O[C@@H](n2c3ccc(Cl)cc3c3ccc4c5cc(Cl)ccc5[nH]c4c32)[C@H](O)[C@H](O)[C@H]1O the results were PLCb3 inh -9.9, ADAM10 inh -69.1, ADAM17 inh -21.7 and PLC-gamma1 inh -7.1.
Cc1cccc(N2CCN(C(=O)c3cc(S(=O)(=O)N4CCOCC4)cn3C)CC2C)c1 (configuration not stated) was read as PLCb3 inh -7.2, ADAM10 inh -3.9, Rce1 inh inactive, ADAM17 inh -5.2 and PLC-gamma1 inh 2.3.
For COc1ccc(OC)c(NC(=O)[C@H]2CC=CC[C@H]2C(=O)O)c1 the results were PLCb3 inh 0.7, ADAM10 inh 11.4, Rce1 inh inactive, ADAM17 inh 0.9 and PLC-gamma1 inh 3.4.
For CC(C)(C)CC(=O)Nc1cccc2c1CCCC2 the results were PLCb3 inh 0.4, ADAM10 inh 11.1, Rce1 inh inactive, ADAM17 inh -0.2 and PLC-gamma1 inh 2.0.
`Cc1c(C(=O)Nc2cccc(N(C)S(C)(=O)=O)c2)cccc1[N+](=O)[O-]` gave PLCb3 inh 14.4*, ADAM10 inh 6.3, Rce1 inh inactive, ADAM17 inh 6.7 and PLC-gamma1 inh 13.6*.
`COc1ccccc1OCCCN1CCC(C(O)(c2ccccc2)c2ccccc2)CC1` gave PLCb3 inh 1.7, ADAM10 inh -10.3, ADAM17 inh -4.2 and PLC-gamma1 inh 0.8.
For N=C(N)c1ccc(/C=C/c2ccc(C(=N)N)cc2O)cc1 the results were PLCb3 inh -445.7, ADAM10 inh -60.1, Rce1 inh active, ADAM17 inh -28.5 and PLC-gamma1 inh -409.3.
Screening COc1ccc2ccccc2c1CN1CCN(c2ncc(Cc3ccccc3)cn2)CC1 returned PLCb3 inh -15.4, ADAM10 inh -14.3, ADAM17 inh -5.9 and PLC-gamma1 inh -0.5.
For CCOC(=O)COc1ccc(/C=C/[N+](=O)[O-])c(OCC(=O)OCC)c1 the results were PLCb3 inh -3.5, ADAM10 inh 9.3, Rce1 inh inactive, ADAM17 inh 9.1* and PLC-gamma1 inh -2.8.
`COC(=O)C1C=CC(OC2OC(COC(C)=O)C(OC(C)=O)C(OC(C)=O)C2OC(C)=O)n2c(=O)n(-c3ccccc3)c(=O)n21` (configuration not stated) gave PLCb3 inh -3.7, ADAM10 inh -15.9, ADAM17 inh -7.8 and PLC-gamma1 inh -1.8.
Screening O=S(=O)(c1ccccc1)N(Cc1nc(-c2ccccc2)no1)C1CCCCC1 returned PLCb3 inh -12.7, ADAM10 inh 16.6, Rce1 inh inactive, ADAM17 inh 7.2 and PLC-gamma1 inh 15.2*.
O=C(OC12CCCN(C1)/C(=C/c1ccc(Cl)cc1)C2)C1CCCC1 (configuration not stated) was read as PLCb3 inh 2.9, ADAM10 inh -6.3, ADAM17 inh -0.8 and PLC-gamma1 inh -1.0.
Screening C=CCNc1oc(/C=C/c2ccccc2)nc1C#N returned PLCb3 inh inactive, ADAM10 inh inactive, Rce1 inh active, ADAM17 inh inactive and PLC-gamma1 inh inactive.
`NC(=O)c1sc2nc(N3CCCCC3)c3c(c2c1N)CCCC3` gave PLCb3 inh -109.4, ADAM10 inh -49.0, Rce1 inh active, ADAM17 inh -13.2 and PLC-gamma1 inh -83.6.
For O=[N+]([O-])CC(c1ccccc1)c1c[nH]c2ccccc12 (configuration not stated) the results were PLCb3 inh -8.5, ADAM10 inh -1.0, Rce1 inh inactive, ADAM17 inh -3.2 and PLC-gamma1 inh -0.2.
